A short description of assay [1]: qHTS assay to identify small molecule antagonists of the sonic hedgehog signaling (Shh) pathway (AID 1259369; calls by dose curve; note: nearly all actives have a fitted effect of over 45% in size; note: potency is the fitted concentration of half-maximal effect). The method in brief: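 Luminescence readout: firefly Luc under Gli1 response element in 3T3Gli1-Luc cells (NIH/3T3 clone). Antagonist mode, stimulation by conditioned medium; compound exposure 24hr at 37 C, 5% CO2.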
In general terms: Quantitative high-throughput screening tests each substance at several concentrations.

A short description of assay [2]: qHTS assay to identify small molecule agonists of the androgen receptor (AR) signaling pathway in the presence of an antagonist - cell viability counter screen (AID 1259379). Note: nearly all actives have a fitted effect of over 25% in size. Note: potency is the fitted concentration of half-maximal effect. A digest of the protocol: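 Viability counter screen: CellTiter-Fluor fluorescence, measured in the same wells as the luciferase read-out. MDA-kb2 cells, 3,000/well, with nilutamide at 3.0uM final and compounds at 15 concentrations, 16 hr at 37C, 0% CO2.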

Assay [3] in a line: qHTS assay to identify small molecule agonists of the estrogen receptor beta (ER-beta) signaling pathway - cell viability counter screen (AID 1259380). Note: nearly all actives have a fitted effect of over 30% in size. Note: potency is the fitted concentration of half-maximal effect. A digest of the protocol: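 Luminescence read-out (CellTiter-Glo, 30 min, room temp) taken in the same wells as the beta-lactamase reporter assay; ER-beta-UAS-bla HEK293T cells exposed to DMSO-dissolved compounds for 16 hr at 37C in 2% charcoal-stripped FBS medium.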

A short description of assay [4]: qHTS assay to identify small molecule antagonists of the estrogen receptor beta (ER-beta) signaling pathway - cell viability counter screen (AID 1259382). Note: nearly all actives have a fitted effect of over 55% in size. Note: potency is the fitted concentration of half-maximal effect. The method in brief:
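Luminescent ATP read-out (CellTiter-Glo, 30 min, RT) taken in the same wells as the bla reporter assay. HEK293T ER-beta-UAS-bla cells in 2% charcoal-stripped FBS were exposed to compounds with 1nM E2 for 16 hr at 37C.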

Assay [5] addresses Estrogen receptor (Homo sapiens) (UniProt P03372). Kind of assay: qHTS assay to identify small molecule agonists of the estrogen receptor alpha (ER-alpha) signaling pathway in the presence of an antagonist (AID 1259383; calls by dose curve; note: top concentration of the series differs between compounds; nearly all actives have a fitted effect of over 15% in size). A digest of the protocol: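 Luciferase luminescence (ONE-Glo, 30min at room temperature) measured in VM7Luc4E2 cells after 22hr compound exposure at 15 concentrations, with 10.0nM ICI-182,780 final present; cells express endogenous ER-alpha and carry four EREs upstream of luciferase.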

Assay [6] deals with Thyrotropin receptor (Homo sapiens) (UniProt P16473). Put plainly: qHTS assay to identify small molecule antagonists of the thyroid stimulating hormone receptor (TSHR) signaling pathway (AID 1259385; calls by dose curve; note: nearly all actives have a fitted effect of over 20% in size). A digest of the protocol: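 TSHR-HEK293 cells were plated and held 18 h at 37C/5% CO2, then given compound plus Ro20-1724 and stimulated with TSH at 1.5 ng/mL final. After 30 min at room temperature, cAMP was detected with cAMP-d2/anti-cAMP-cryptate (1 h) by fluorescence.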

Assay [7] is described as follows: qHTS assay to identify small molecule agonists of the estrogen receptor alpha (ER-alpha) signaling pathway in the presence of an antagonist - cell viability counter screen (AID 1259386). Note: nearly all actives have a fitted effect of over 30% in size. Note: potency is the fitted concentration of half-maximal effect. The method in brief: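 Read-out: CellTiter-Fluor fluorescence after 1hr reagent incubation, measured in the same wells as the luciferase readout. VM7Luc4E2 cells were exposed to 15 compound concentrations with 10.0nM ICI-182,780 for 22hr at 37C.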

Assay [8] has as its target Progesterone receptor (Homo sapiens) (UniProt P06401). Kind of assay: qHTS assay to identify small molecule agonists of the progesterone receptor (PR) signaling pathway (AID 1346784; calls by dose curve; note: nearly all actives have a fitted effect of over 30% in size). The method in brief:
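Using charcoal-stripped serum (2%) to limit endogenous steroids, PR-UAS-bla HEK 293T cells received compounds for 16 hr at 37C after 6 hr plating; beta-lactamase FRET fluorescence was recorded following 2 hr substrate loading at room temperature.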

Assay [9] has the same target. Put plainly: qHTS assay to identify small molecule antagonists of the progesterone receptor (PR) signaling pathway (AID 1346795; active = well fitted inhibition curve with a large enough effect in the signal ratio in the repeat runs, not every such curve was filed as active; the % refers to the signal ratio; note: potency is the fitted concentration of half-maximal effect). A digest of the protocol:
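Inhibition of R5020-induced (1 nM final) beta-lactamase reporter signal in PR-UAS-bla HEK293T cells was scored by FRET fluorescence after overnight (16 hr) compound treatment.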

Assay [10] in a line: qHTS assay to identify small molecule antagonists of the progesterone receptor (PR) signaling pathway - cell viability counter screen (AID 1346798). Note: nearly all actives have a fitted effect of over 50% in size. Note: potency is the fitted concentration of half-maximal effect. A digest of the protocol:
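ATP content as viability readout: CellTiter-Glo luminescence, 30 min room temperature, in PR-UAS-bla HEK293T cells after 16 hr compound/R5020 treatment at 37C and 5% CO2.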

Assay [11] can be described thus: qHTS assay to identify small molecule antagonists of the TGF-beta/Smad signaling pathway - cell viability counter screen (AID 1346824). Note: nearly all actives have a fitted effect of over 50% in size. A digest of the protocol: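 SBE-bla HEK 293T cells were plated overnight at 37 C, then given compounds in DMSO plus TGF-beta1 (added as 0.25 ng/mL solution) for 5 hr. After the bla read, CellTiter-Glo was added to the same wells and luminescence read after 30 min at room temperature.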

Assay [12] can be described thus: qHTS assay to identify small molecule agonists of the TGF-beta/Smad signaling pathway - cell viability counter screen (AID 1346829). Note: top concentration of the series differs between compounds; nearly all actives have a fitted effect of over 45% in size. A digest of the protocol: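 Same-well cytotoxicity: CellTiter-Glo added after the 2 hr room-temperature beta-lactamase substrate step, luminescence measured 30 min later; cells had 5 hr of compound at 37 C.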
Assay [13] in a line: qHTS assay to identify small molecule agonists of the TGF-beta/Smad signaling pathway (AID 1346859; active = well fitted activation curve with a large enough effect in the signal ratio in the repeat runs, not every such curve was filed as active; the % refers to the signal ratio; note: series mostly up to about 77 µM). The method in brief:
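Stable Smad binding element-beta-lactamase HEK 293T cells; 5 hr compound exposure at 37 C under 5% CO2; 2 hr room-temperature substrate step; fluorescence excited at 405 nm, collected at 460 nm and 530 nm.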

A short description of assay [14]: qHTS assay to identify small molecule agonists of the progesterone receptor (PR) signaling pathway - cell viability counter screen (AID 1346799; calls by dose curve; note: nearly all actives have a fitted effect of over 45% in size; note: potency is the fitted concentration of half-maximal effect). The method in brief:
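Cytotoxicity in PR-bla HEK293T cells: 16 h compound, 37C; CellTiter-Glo added post-FRET read; luminescence after 30 min RT.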

Assay [15] concerns the target Thyrotropin-releasing hormone receptor (Homo sapiens) (UniProt P34981). Put plainly: qHTS assay to identify small molecule agonists of the thyrotropin-releasing hormone receptor (TRHR) signaling pathway (AID 1346891; calls by dose curve;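 note: HEK293 cells expressing TRHR with calcium dye readout; series mostly up to about 58 µM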). The method in brief:
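In 1536-format, 1500 TRHR-Hek293 cells per well grew 18 h, took up calcium dye for 2 h at 37 °C, received compound, and were read kinetically; 15-point titrations, triplicates.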

Assay [16] is described as follows: qHTS assay to identify small molecule agonists or antagonists of the thyroid stimulating hormone receptor (TSHR) signaling pathway - wild type cell line counter screen (AID 1259384; calls by dose curve). A digest of the protocol: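 Wild-type HEK293 cells were plated 18 h at 37 C/5% CO2, pin-dosed with compound plus Ro20-1724 medium, held 30 min at room temperature, then given cAMP-d2 and anti-cAMP-cryptate; fluorescence was read after 1 h. Fifteen concentrations, triplicate.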

For assay [17], the target named is Thyrotropin-releasing hormone receptor (Homo sapiens) (UniProt P34981). Put plainly: qHTS assay to identify small molecule antagonists of the thyrotropin-releasing hormone receptor (TRHR) signaling pathway (AID 1346877; active = well fitted inhibition curve with a large enough effect in the repeat runs, not every such curve was filed as active; note: series mostly up to about 51 µM). The method in brief: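 HEK293/TRHR cells, 18 h, 37 °C; Ca2+ dye 2 h; cpd 5 min RT; TRH 1 nM final; fluorescence read 3 min, 1 s intervals; 15 concs, triplicate.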

Assay [18] concerns the target Androgen receptor (Homo sapiens) (UniProt P10275). Put plainly: qHTS assay to identify small molecule agonists of the androgen receptor (AR) signaling pathway in the presence of an antagonist (AID 1259381; calls by dose curve; note: nearly all actives have a fitted effect of over 15% in size). A digest of the protocol:
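Luciferase read-out (ONE-Glo, 30min room temperature) in MDA-kb2 MMTV-reporter cells; agonist mode run in presence of AR antagonist nilutamide, 3.0uM final. Compounds tested as 15-point series, 16hr exposure at 37C, 0% CO2.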

Records with an inconclusive call do not appear. Active and inactive are the calls of the source. Unless noted, calls come from the whole dose curve; as a rule, active = well fitted curve in the direction sought with a large enough effect in the repeat runs; inconclusive = weak or mixed curves; inactive = no such curve, though single readings can be large; an effect the other way counts as inactive or inconclusive.

Sequence of Estrogen receptor (Homo sapiens) (P03372 whole entry, looked up): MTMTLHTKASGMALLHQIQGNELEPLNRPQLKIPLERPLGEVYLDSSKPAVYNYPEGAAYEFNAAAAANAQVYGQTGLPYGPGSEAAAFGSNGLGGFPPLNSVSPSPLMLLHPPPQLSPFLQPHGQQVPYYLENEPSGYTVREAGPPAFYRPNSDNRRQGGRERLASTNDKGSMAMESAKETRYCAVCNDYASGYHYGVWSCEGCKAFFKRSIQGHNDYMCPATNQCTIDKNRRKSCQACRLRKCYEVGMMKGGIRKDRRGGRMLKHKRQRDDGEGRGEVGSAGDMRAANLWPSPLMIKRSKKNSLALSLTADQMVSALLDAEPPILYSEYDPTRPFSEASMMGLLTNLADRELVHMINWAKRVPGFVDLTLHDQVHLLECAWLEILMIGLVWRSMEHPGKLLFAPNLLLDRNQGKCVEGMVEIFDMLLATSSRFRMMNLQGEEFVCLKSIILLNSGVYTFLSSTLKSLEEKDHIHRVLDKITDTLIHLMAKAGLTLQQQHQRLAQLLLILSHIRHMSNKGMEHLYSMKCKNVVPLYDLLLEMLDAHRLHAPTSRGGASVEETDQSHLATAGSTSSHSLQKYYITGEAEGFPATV
Sequence of Thyrotropin-releasing hormone receptor (Homo sapiens) (P34981 whole entry, looked up): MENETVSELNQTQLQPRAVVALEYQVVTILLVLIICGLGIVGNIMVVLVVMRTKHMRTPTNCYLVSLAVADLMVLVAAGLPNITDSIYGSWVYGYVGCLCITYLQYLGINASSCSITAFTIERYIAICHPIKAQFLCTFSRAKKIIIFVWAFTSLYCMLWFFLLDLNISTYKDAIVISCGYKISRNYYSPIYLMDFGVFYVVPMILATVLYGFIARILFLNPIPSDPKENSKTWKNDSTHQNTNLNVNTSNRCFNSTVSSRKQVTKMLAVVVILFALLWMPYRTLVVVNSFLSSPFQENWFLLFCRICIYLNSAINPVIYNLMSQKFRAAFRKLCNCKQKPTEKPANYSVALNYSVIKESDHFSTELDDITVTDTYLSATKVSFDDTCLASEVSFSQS
Sequence of Progesterone receptor (Homo sapiens) (P06401 whole entry, looked up): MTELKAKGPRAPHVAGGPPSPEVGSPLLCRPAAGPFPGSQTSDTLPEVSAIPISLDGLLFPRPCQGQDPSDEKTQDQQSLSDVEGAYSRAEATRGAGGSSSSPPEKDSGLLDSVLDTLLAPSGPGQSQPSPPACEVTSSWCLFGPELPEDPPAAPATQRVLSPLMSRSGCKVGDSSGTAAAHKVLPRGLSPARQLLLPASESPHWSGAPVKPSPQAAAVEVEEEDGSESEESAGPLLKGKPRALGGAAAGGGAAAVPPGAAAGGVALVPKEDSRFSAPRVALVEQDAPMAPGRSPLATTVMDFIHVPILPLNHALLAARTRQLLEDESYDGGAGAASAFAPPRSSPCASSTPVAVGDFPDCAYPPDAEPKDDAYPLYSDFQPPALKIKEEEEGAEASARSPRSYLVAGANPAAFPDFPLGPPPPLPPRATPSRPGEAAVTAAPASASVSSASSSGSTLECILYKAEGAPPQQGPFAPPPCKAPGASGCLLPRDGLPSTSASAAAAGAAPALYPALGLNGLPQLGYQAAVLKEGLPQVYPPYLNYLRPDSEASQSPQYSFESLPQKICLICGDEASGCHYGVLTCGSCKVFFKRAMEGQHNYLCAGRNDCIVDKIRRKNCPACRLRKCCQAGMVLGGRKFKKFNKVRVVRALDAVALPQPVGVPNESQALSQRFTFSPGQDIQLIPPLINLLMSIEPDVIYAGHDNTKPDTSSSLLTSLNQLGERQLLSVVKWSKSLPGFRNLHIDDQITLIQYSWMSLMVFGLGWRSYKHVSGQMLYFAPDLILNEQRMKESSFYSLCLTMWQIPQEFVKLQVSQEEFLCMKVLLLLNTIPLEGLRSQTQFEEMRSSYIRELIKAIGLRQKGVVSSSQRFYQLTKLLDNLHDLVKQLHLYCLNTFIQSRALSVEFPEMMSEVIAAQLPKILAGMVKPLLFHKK
Sequence of Thyrotropin receptor (Homo sapiens) (P16473 whole entry, looked up): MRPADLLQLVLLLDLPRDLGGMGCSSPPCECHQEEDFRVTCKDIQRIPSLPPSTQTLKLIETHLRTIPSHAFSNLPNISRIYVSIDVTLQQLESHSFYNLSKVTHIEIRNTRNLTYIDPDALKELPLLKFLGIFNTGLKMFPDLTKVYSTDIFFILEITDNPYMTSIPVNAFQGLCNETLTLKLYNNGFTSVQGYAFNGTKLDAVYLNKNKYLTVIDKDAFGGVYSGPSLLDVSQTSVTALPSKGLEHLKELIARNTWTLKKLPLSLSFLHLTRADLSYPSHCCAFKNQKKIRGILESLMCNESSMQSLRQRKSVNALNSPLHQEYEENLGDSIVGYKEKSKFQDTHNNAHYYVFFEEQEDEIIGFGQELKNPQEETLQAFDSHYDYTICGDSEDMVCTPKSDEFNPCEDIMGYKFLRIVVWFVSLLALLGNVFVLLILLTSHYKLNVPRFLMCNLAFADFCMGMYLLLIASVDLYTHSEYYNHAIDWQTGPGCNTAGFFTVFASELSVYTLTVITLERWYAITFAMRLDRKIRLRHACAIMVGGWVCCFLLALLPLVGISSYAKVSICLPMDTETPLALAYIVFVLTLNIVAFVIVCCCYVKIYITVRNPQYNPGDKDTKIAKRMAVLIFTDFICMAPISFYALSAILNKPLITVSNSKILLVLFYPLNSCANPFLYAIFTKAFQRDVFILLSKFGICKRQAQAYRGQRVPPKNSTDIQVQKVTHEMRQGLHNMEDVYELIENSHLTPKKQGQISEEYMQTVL
Sequence of Androgen receptor (Homo sapiens) (P10275 whole entry, looked up): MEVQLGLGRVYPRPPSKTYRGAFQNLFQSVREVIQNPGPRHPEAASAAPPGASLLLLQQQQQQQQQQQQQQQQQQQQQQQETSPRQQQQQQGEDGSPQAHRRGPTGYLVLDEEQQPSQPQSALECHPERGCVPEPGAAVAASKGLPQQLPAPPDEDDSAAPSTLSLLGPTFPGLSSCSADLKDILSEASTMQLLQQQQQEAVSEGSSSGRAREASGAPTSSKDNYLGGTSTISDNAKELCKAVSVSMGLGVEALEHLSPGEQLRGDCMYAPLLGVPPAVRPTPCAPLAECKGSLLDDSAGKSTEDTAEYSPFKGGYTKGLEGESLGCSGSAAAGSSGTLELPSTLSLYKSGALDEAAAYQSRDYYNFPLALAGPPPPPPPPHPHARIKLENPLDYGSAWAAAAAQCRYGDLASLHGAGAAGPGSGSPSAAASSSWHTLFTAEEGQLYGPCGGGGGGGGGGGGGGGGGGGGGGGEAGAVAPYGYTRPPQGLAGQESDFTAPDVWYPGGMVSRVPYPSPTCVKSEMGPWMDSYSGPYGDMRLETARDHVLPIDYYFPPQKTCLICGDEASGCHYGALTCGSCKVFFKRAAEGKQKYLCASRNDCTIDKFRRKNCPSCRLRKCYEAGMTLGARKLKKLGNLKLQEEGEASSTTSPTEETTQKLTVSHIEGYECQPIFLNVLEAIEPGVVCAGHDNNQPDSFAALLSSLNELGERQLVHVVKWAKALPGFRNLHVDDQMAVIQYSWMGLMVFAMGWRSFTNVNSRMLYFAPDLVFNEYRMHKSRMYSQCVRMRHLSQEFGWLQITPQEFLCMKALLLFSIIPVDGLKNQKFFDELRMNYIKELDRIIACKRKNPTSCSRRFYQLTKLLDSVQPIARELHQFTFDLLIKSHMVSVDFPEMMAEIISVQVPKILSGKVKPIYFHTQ

For `CCOC(=O)c1ccc(O)c(O)c1`, in assay [1], the Potency is 29.8 µM (active). Further, the Potency result in assay [2], in [3], in assay [4], in assay [5], in [6] and in [7] was “inactive” in each case. In addition, the Potency entry in assay [8], in [9], in assay [10], in assay [11], in assay [12] and in assay [13] was “inactive” throughout.
In the case of `CC(=O)Oc1ccc([N+](=O)[O-])cc1CCl`, the Potency entry in assay [1], in assay [3], in assay [4], in assay [5], in assay [8] and in assay [9] was “inactive” each time. In addition, the Potency result in assay [10], in [14], in [11], in assay [12], in assay [13] and in [15] was “inactive” in each case. Moreover, the Potency in [2] was 30.6 µM (active); in assay [7], 48.6 µM (active).
Consider `C=COCC(C)C`, for which the Potency entry in assay [1], in assay [2], in [3], in assay [4], in assay [5] and in assay [7] was “inactive” each time. In addition, the Potency result in assay [10], in assay [14], in assay [11], in assay [12], in assay [13] and in [15] was “inactive” in each case. Further, the result in assay [16] and in assay [17] was inactive.
Consider `CC(C)COCC(CN(Cc1ccccc1)c1ccccc1)N1CCCC1` (stereo not drawn), for which the Potency was 26.6 µM (active) in assay [1]; 26.6 µM (active) in assay [2]; 29.8 µM (active) in assay [3]; 21.1 µM (active) in assay [4]; 29.8 µM (active) in [9]. In addition, the Potency entry in assay [5], in assay [7] and in assay [15] was “inactive” each time. In assay [17], the outcome was inactive.
For `Oc1cccc(Nc2ccccc2)c1`, the Potency entry in assay [1], in [2], in assay [3], in assay [4], in [6] and in [7] was “inactive” each time. Further, the Potency result in [8], in assay [11], in assay [12], in assay [13] and in [15] was “inactive” throughout. The Potency in assay [9] is 20.2 µM (active). In addition, the compound was called inactive in assay [17].
For `NC1[C@H]2CN(c3nc4c(cc3F)c(=O)c(C(=O)O)cn4-c3ccc(F)cc3F)C[C@@H]12` (stereo partly drawn), the Potency in assay [1] is 29.8 µM (active). For the same compound, the Potency result in assay [2], in [3], in [18], in [4], in assay [5] and in [7] was “inactive” throughout. Moreover, the Potency result in [14], in [12], in [13] and in assay [15] was “inactive” in each case. Moreover, the outcome in assay [16] and in [17] was inactive.
For the compound `CCOC(=O)[C@H](CCc1ccccc1)N[C@@H](C)C(=O)N(CC(=O)O)C1Cc2ccccc2C1`, the Potency entry in assay [1], in [2], in [5], in assay [7], in assay [8] and in assay [11] was “inactive” throughout. Besides, the Potency entry in assay [12], in assay [13] and in assay [15] was “inactive” each time. For the same compound, the results for the Potency in [3], in assay [4] and in assay [10] were 6.68 µM (active), 11.9 µM (active) and 6.68 µM (active), respectively. For the same compound, in assay [17], the outcome was inactive.
For `CCCCCCCCCCCCCCN(CCO)CCO`, the Potency in [1] was 19.3 µM (active); in [2], 61.1 µM (active); in assay [3], 54.5 µM (active); in assay [4], 48.6 µM (active); in [14] it was 34.4 µM (active). The Potency result in [7], in [13] and in assay [15] was “inactive” throughout. In addition, the compound was called inactive in assay [17].

These data come from PubChem BioAssay (Tox21).
